# A selection: hits, their analogues and other compounds. The true share with any hit is near 2.4%.
# D2 ag-1: Beta-Arrestin HTS for Positive Allosteric Modulators of the Human D2 Dopamine Receptor: Agonists; activation, % (concentration not given with the values); AID 624465, 2012; DiscoveRx PathHunter D2 beta-arrestin, luminescence, 90 min; 100% = 57 uM dopamine signal; 360,000 compounds, 0.084% hits; in the data active = activation above about 40%; inconclusive = between about 15% and that limit
# Target sequence (P14416 whole entry, looked up): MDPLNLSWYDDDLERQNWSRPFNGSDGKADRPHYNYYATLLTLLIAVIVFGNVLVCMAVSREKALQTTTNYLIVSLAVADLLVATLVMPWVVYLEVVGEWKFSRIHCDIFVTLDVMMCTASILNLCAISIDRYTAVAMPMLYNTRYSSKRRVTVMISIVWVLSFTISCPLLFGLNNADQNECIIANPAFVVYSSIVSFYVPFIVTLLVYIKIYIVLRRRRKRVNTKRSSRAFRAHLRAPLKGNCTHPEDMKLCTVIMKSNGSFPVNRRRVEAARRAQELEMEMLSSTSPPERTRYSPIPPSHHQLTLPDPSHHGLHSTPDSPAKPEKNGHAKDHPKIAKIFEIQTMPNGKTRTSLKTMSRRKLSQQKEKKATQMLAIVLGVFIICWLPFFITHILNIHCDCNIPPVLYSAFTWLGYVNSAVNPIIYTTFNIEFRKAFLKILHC
#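 Agonist mode: compounds alone added to overnight-plated D2 PathHunter cells for 90 min at 37 C, with 57 uM final dopamine (EC100) defining full response. Beta-arrestin recruitment detected by chemiluminescent reagent, read after 1 h at ambient temperature.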
# D2 ag-2: HTS Assay for Allosteric Agonists of the Human D2 Dopamine Receptor: Primary Screen for Agonists | D(2) dopamine receptor (Homo sapiens), P14416 | 340,000 compounds, 0.53% hits | HEK293 T-REx D2 cells, calcium flux agonist mode | activation, % at 2 µM;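 active = activation over 3 SD above normal in the single-dose calcium agonist read, cut at about 30% in these data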; note: 0% is about no effect
#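 In this primary screen, compounds producing a positive calcium signal within 180 s of addition to tetracycline-induced, force-coupled HEK293 Trex D2 cells are flagged; cells are dye-loaded with a no-wash calcium kit beforehand.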
# D2 PAM-1: Beta-Arrestin HTS for Positive Allosteric Modulators of the Human D2 Dopamine Receptor: Potentiators. D(2) dopamine receptor (Homo sapiens), P14416. DiscoveRx D2 beta-arrestin cells, luminescence, 90 min; 100% = 57 uM dopamine signal. potentiation, % (no concentration beside the values). 360,000 compounds, 0.23% hits; in the data active = potentiation above about 50%; inconclusive = mostly about 30% to 49%
#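 PathHunter beta-arrestin assay in DiscoveRx D2 cells. Compounds were added with an EC20 of dopamine (50 nM final) for 90 min at 37 deg C. Luminescence was read 1 h after detection reagent, with 57 uM dopamine as the EC100 control.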
# D2 antagonist: HTS Assay for Allosteric Antagonists of the Human D2 Dopamine Receptor: Primary Screen for Antagonists; 340,000 compounds, 2% hits; HEK293 TREx D2 cells, calcium flux, dopamine EC80; inhibition, % at 10 µM; AID 485344, 2010; D(2) dopamine receptor (Homo sapiens), P14416; in the data active = inhibition above about 30%; inactive = below that, where a call was filed; note: 0% is about no effect
#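 Compounds are added to dye-loaded, induced HEK293 T-REx cells coupled to calcium release via D2; after a 3 min kinetic read an EC80 dopamine stimulus is given and fluorescence is recorded for 3 more min.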
# D2 PAM-2: HTS Assay for Positive Allosteric Modulators of the Human D2 Dopamine Receptor: Primary Screen for Potentiators; D(2) dopamine receptor (Homo sapiens), P14416; HEK293 T-REx D2, calcium flux, EC20 dopamine potentiation; potentiation, % at 10 µM; 340,000 compounds, 0.34% hits; AID 485347, 2010;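 active = potentiation over 3 SD above the plate norm, cut at about 30% in these data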; note: 0% is about no effect
#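 Potentiation of an EC20 dopamine calcium response measured kinetically over 180 s, after a preceding 180 s compound-only read flagging agonists. Cells: inducible Hek293 Trex D2 line, 4000/well, cultured overnight at 30 C before dye loading.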
# Numbers without * were called inactive; ? = inconclusive; . = not tested or not shown.
SMILES,D2 ag-1,D2 ag-2,D2 PAM-1,D2 antagonist,D2 PAM-2
O=c1ccc(/C=C/c2ccccc2)nn1Cc1ccc(Cl)cc1Cl,-10,1,-11,-7,2
Cc1cccc(NC(=S)N2CCCCC2)c1,-5,1,-2,-2,19
COC(=O)C1CCN(C(=O)COC(=O)C2CCN(S(=O)(=O)c3c(Cl)cccc3Cl)CC2)CC1,0,-1,6,-18,2
CCC1CCCCN1C(=O)COc1cc(=O)n(C)c2ccccc12 (configuration not stated),-2,1,0,-16,-5
CSCCC(NC(=O)c1ccccc1)C(=O)NCc1ccc(S(N)(=O)=O)cc1 (configuration not stated),2,1,0,31*,-8
CN(C(=O)COC(=O)c1ccccc1SCC(=O)N1CCCC1)C1(C#N)CCCCC1,2,.,4,-49,17
COc1ccc(C(CCN(Cc2ccc(OC)c(OC)c2)C(C)=O)C(C)C)cc1 (configuration not stated),-1,0,-2,-30,-9
Cc1nnc(NC(=O)c2ccc(S(=O)(=O)N3CC(C)CC(C)C3)cc2)o1 (configuration not stated),-7,0,-8,-4,35*
CC(C)C(C(=O)Nc1ncn[nH]1)N1C(=O)c2ccccc2C1=O (configuration not stated),-2,0,2,3,31*
Cc1ccc(/C=C/C(=O)Oc2ccc(C#N)cc2)o1,.,0,.,48*,3
c1ccc(Cc2nnc3n2CCCCC3)cc1,-1,0,-14,-7,-4
COC(=O)C1Cc2c([nH]c3ccccc23)C2(CCN(Cc3ccccc3)CC2)N1 (configuration not stated),-5,4,-12,75*,-32
Cc1ccc(-c2sc(C(=O)Nc3ccc(Br)cc3)cc2CC(=O)O)cc1,.,-1,.,.,-3
O=C(CN1CCc2ccccc2C1)Nc1ccc(F)cc1,1,0,-3,-6,7
CCOC(=O)c1ccc(NS(=O)(=O)c2ccc3c(c2)OCCO3)cc1,.,1,.,.,-10
COc1ccccc1-c1nn(-c2ccccc2)cc1C(=O)NCC(c1ccco1)N1CCCC1 (configuration not stated),-3,0,-4,40*,-27
COc1ccc(C(C#N)=Cc2cccc(OC)c2OC)cc1,-3,.,6,.,.
Cc1cc(C)nc(NC(=S)Nc2cccc(F)c2)c1,-6,0,-7,-1,-8
CCC(CC)C(=O)Nc1nnc(S(=O)(=O)N2CCCCCC2)s1,0,0,0,32*,-13
COCCNC(=O)c1c[nH]c2ccc(S(=O)(=O)N3CCOCC3)cc2c1=O,-2,1,-4,46*,-8
COc1cccc(C(=O)NC23CC4CC(CC(C4)C2)C3)c1,-4,1,-4,-20,-6
Cc1ccc2c(c1)sc1nc(-c3cc4ccccc4oc3=O)cn12,.,0,.,.,-2
Cc1cc2cc(C#N)c(N3CCOCC3)nc2cc1Cl,10,-2,-5,-5,-7
CCOC(=O)C1=C[C@@H](CC)N(S(=O)(=O)c2ccc(C)cc2)[C@H]1c1cccs1,-4,.,-3,.,.
Cc1ccccc1C(=O)N1CCC(C(=O)N(C)CCOc2ccccc2)CC1,-7,0,-4,-3,5
SMILES,D2 ag-1,D2 ag-2,D2 PAM-1,D2 antagonist,D2 PAM-2
Cc1cc(C)c2sc(NNC(=O)C3COc4ccccc4O3)nc2c1 (configuration not stated),-4,-1,-6,33*,-3
CN1CCc2c(sc3c2C(=O)NC(c2ccc4c(c2)OCO4)N3)C1 (configuration not stated),-2,0,-26,32*,-21
C=CCNC(=S)Nc1sc2c(c1C(=O)OCC)CCN(C(=O)OCC)C2,-1,0,-17,-13,40*
COc1cccc(-c2nc(NC(C)C)c3ccccc3n2)c1O,0,12,12,32*,10
CCC(c1ccc(O)c(O)c1)C(CC)c1ccc(O)c(O)c1 (configuration not stated),59*,.,16,.,.
COC(=O)C1=C(O)/C(=C\c2cc(C)n(-c3ccccc3C)c2C)N=C1C,0,0,-23,32*,13
O=C(NC(=S)N1CCOCC1)C12CC3CCC(CC(C3)C1)C2,-1,1,4,14,4
CCOC(=O)c1c(C=O)c2sc(C)cc2n1C,-1,0,-6,43*,8
CC(C)(C)n1nc2c(c1NC(=O)COc1ccc(F)cc1)CS(=O)(=O)C2,-2,0,-5,-5,1
Nc1ccc(-c2nc3ccc(-c4nc5ccccc5o4)cc3[nH]2)cc1,3,0,65*,-21,2
CN(C)CCCNC(=O)N1c2ccccc2C=Cc2ccccc21,-5,1,-16,33*,6
CSc1ccc(CN2CCC(Oc3cccc(C(=O)N4CCCC4)c3)CC2)cc1,-1,1,-20,-34,-13
C/C(=N\NC(=O)c1ccc(Br)cc1)C1C(=O)c2ccccc2C1=O,-2,3,-14,-2,-4
Nc1ccc(S(=O)(=O)Nc2nc3ccccc3o2)cc1,-4,0,-2,0,-2
CC1CCN(Cc2c(C(=O)N/N=C/c3cc(Cl)ccc3O)nnn2-c2nonc2N)CC1,-9,3,1,0,30*
CN(CC(=O)Nc1ccc(F)cc1)C(=O)COc1ncnc2ccccc12,-2,0,2,3,-6
Cc1cnc(C(=O)Nc2ccc(S(=O)(=O)N(C(C)C)C(C)C)cc2)cn1,4,0,-3,27,3
O=C(CN1CCC(C(=O)c2ccc(F)cc2)CC1)Nc1ccc(F)cc1,-2,0,-34,10,-25
CC(C)N1CCc2c(sc(NC(=O)CCS(=O)(=O)c3ccccc3)c2C#N)C1,-4,0,-3,34*,9
O=c1cc(-c2ccc(F)cc2)nc(SCc2nc(-c3ccccc3Cl)no2)[nH]1,.,-5,.,.,0

# Assay outcomes as filed in PubChem BioAssay.
